Reference: PubChem BioAssay (EPA / NIEHS)
Several values for one entry are separate records, joined by “and”; a condition that tells them apart may be missing. Identical values can stand only once. A structure can be active in one record and inactive in another. Activity calls are given as the source filed them. How the source made its calls: active means hit-call score of the fitted dose curve at least 0.9, where 1 is the maximum; inactive means score below 0.9.

What was measured:
[1] = BSK_BF4T_SRB: Viability Assessment in the BioMAP Diversity Plus: BF4T Assay (AID 2284274); details: primary human bronchial epithelial cells with fibroblasts
Outline: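 Co-culture of human bronchial epithelial cells and dermal fibroblasts (BioMAP BF4T) exposed 24 h. Total protein by sulforhodamine B staining (0.1% SRB after 10% TCA fixation, 560 nm) in parallel cultures; fitted vs DMSO.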

[2] = read-out: urokinase Plasminogen Activator (uPA), PLAU (gene 5328); test: BSK_BF4T_uPA: BioMAP Diversity Plus: BF4T Assay for urokinase Plasminogen Activator (uPA) Biomarker Activity (AID 2284275); details: primary human bronchial epithelial cells with fibroblasts
Outline: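 Co-culture of human bronchial epithelial cells and dermal fibroblasts; uPA quantified by ELISA 24 hours after dosing, fitted relative to DMSO. Parallel SRB total-protein staining assessed overt cytotoxicity.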

[3] = read-out: Matrix Metallopeptidase 9 (MMP9), MMP9 (gene 4318); test: BSK_BF4T_MMP9: BioMAP Diversity Plus: BF4T Assay for Matrix Metallopeptidase 9 (MMP9) Biomarker Activity (AID 2284276); details: primary human bronchial epithelial cells with fibroblasts
Outline: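 Co-culture of human bronchial epithelial cells and dermal fibroblasts dosed for 24 h; MMP-9 quantified by ELISA and fitted upward versus DMSO. Cytotoxicity monitored in parallel cultures by SRB total-protein staining at the biomarker time point.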

[4] = read-out: Interleukin-8 (IL8), CXCL8 (gene 3576); test: BSK_IMphg_IL8: BioMAP Diversity Plus: IMphg Assay for Interleukin-8 (IL8) Biomarker Activity (AID 2284277); details: primary human endothelial cells with macrophages
Outline: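 Co-culture of human venular endothelial cells and macrophages exposed to chemicals for 24 h; IL-8 quantified by ELISA and compared against the DMSO baseline, with SRB total-protein staining in parallel cultures for cytotoxicity.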

[5] = read-out: Intercellular Adhesion Molecule 1 (ICAM1), ICAM1 (gene 3383); test: BSK_BE3C_ICAM1: BioMAP Diversity Plus: BE3C Assay for Intercellular Adhesion Molecule 1 (ICAM1) Biomarker Activity (AID 2284278); details: primary human bronchial epithelial cells;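 further: cell-surface ICAM-1 protein level quantified by ELISA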
Outline: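 Primary human bronchial epithelial cells were exposed to compound for 24 h, after which cell-surface ICAM-1 was quantified by ELISA. Activity was fitted in the gain-of-signal direction against DMSO as negative control and baseline.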

[6] = read-out: Interferon-inducible T-cell alpha chemoattractant (ITAC), CXCL11 (gene 6373); test: BSK_BE3C_ITAC: BioMAP Diversity Plus: BE3C Assay for Interferon-inducible T-cell alpha chemoattractant (ITAC) Biomarker Activity (AID 2284279); details: primary human bronchial epithelial cells
Outline: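 ELISA for I-TAC in primary human bronchial epithelial cultures 24 h post-treatment, fitted relative to DMSO baseline in positive direction. Cytotoxicity checked in parallel cultures by sulforhodamine B protein staining.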

[7] = read-out: Epidermal growth factor receptor (EGFR), EGFR (gene 1956); test: BSK_BE3C_EGFR: BioMAP Diversity Plus: BE3C Assay for Epidermal growth factor receptor (EGFR) Biomarker Activity (AID 2284281); details: primary human bronchial epithelial cells
Outline: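 Compound is added to human bronchial epithelial cells, cells incubate 24 h, then EGFR is detected by ELISA. Values reflect positive-direction fitting relative to DMSO.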

KRT18 (gene 3875) = test: BSK_BE3C_Keratin818: BioMAP Diversity Plus: BE3C Assay for Keratin 818 Biomarker Activity (AID 2284282); details: primary human bronchial epithelial cells
Outline: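 Human primary bronchial epithelial cells in the BE3C system were exposed to test chemical for 24 h, then Keratin 8/18 was quantified by ELISA. Activity was fitted in the positive direction against DMSO as negative control and baseline.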

[8] = read-out: Plasminogen activator inhibitor-1 (PAI1), SERPINE1 (gene 5054); test: BSK_CASM3C_PAI1: BioMAP Diversity Plus: CASM3C Assay for Plasminogen activator inhibitor-1 (PAI1) Biomarker Activity (AID 2284284); details: primary human coronary artery smooth muscle cells;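 further: PAI-1 protein level measured by ELISA 24 h after dosing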
[9] = read-out: Monocyte Chemoattractant Protein-1 (MCP1), CCL2 (gene 6347); test: BSK_hDFCGF_MCP1: BioMAP Diversity Plus: hDFCGF Assay for Monocyte Chemoattractant Protein-1 (MCP1) Biomarker Activity (AID 2284285); details: primary human foreskin fibroblasts
Outline: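 Human foreskin fibroblasts (hDFCGF system) were exposed to compound and secreted MCP-1 was measured by ELISA after 24 hours. Activity was fitted relative to DMSO. Cytotoxicity was checked by SRB total-protein staining in parallel cultures.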

| SMILES | outcome [1] | outcome [2] | outcome [3] | outcome [4] | outcome [5] | outcome [6] | outcome [7] | outcome (KRT18 (gene 3875)) | outcome [8] | outcome [9] | AC50 [4] | AC50 [6] | AC50 [9] |
| --- | --- | --- | --- | --- | --- | --- | --- | --- | --- | --- | --- | --- | --- |
| FC(F)(F)C(F)(C(F)(F)F)C(F)(F)C(F)(F)CC1CO1 (centres undefined) | inactive | inactive | inactive | inactive | inactive | inactive | inactive | inactive | inactive | inactive | – | – | – |
| COC(=O)C(F)(F)C(F)(F)OC(F)(C(F)(F)F)C(F)(F)OC(F)=C(F)F (centres undefined) | inactive | inactive | inactive | – | inactive | – | inactive | inactive | inactive | inactive | 1.61 µM (active) and 1.92 µM (active) | 3.93 µM (active) and 4.84 µM (active) | – |
| OCC(F)(F)OC(F)(F)C(F)(F)OC(F)(F)C(F)(F)OC(F)(F)F | inactive | inactive | inactive | inactive | inactive | inactive | inactive | inactive | inactive | inactive | – | – | – |
| OCC(F)(F)OC(F)(F)C(F)(F)OC(F)(F)C(F)(F)OC(F)(F)CO | inactive | inactive | inactive | inactive | inactive | inactive | inactive | inactive | inactive | – | – | 30 µM (active) | 30 µM (active) and 23.7 µM (active) |
| O=C(O)C(F)(F)OC(F)(F)C(F)(F)OC(F)(F)F | inactive | inactive | inactive | inactive | inactive | inactive | inactive | inactive | inactive | inactive | 22 µM (active) | – | – |
| COP(=O)(CCC(=O)NCO)OC | – | – | – | – | inactive | inactive | inactive | inactive | inactive | inactive | – | – | – |
| C=CC(=O)OCC(F)(F)C(F)F | inactive | inactive | inactive | inactive | inactive | inactive | inactive | inactive | inactive | – | – | – | 40.7 µM (active) and 41.8 µM (active) |
| CC(O)C(F)(F)C(F)(F)F (centres undefined) | inactive | inactive | inactive | inactive | inactive | inactive | inactive | inactive | inactive | inactive | – | – | – |
| O=S(=O)(F)C(F)(F)C(F)(F)C(F)(F)C(F)(F)C(F)(F)C(F)(F)C(F)(F)C(F)(F)F | inactive | inactive | inactive | inactive | inactive | inactive | inactive | inactive | inactive | inactive | – | – | – |
| OCC(F)(F)OC(F)(F)C(F)(F)OC(F)(F)CO | inactive | inactive | inactive | inactive | inactive | inactive | inactive | inactive | inactive | inactive | – | – | – |
| O=C(O)C(F)(F)C(F)(F)C(=O)O | inactive | inactive | inactive | inactive | inactive | inactive | inactive | inactive | inactive | inactive | – | – | – |
| O=C(O)C(F)(OC(F)(F)C(F)(F)C(F)(F)F)C(F)(F)F (centres undefined) | inactive | inactive | inactive | inactive | inactive | inactive | inactive | inactive | inactive | inactive | 5.95 µM (active) | – | – |
| NC(=O)C(F)(F)C(F)(F)F | inactive | inactive | inactive | inactive | inactive | inactive | inactive | inactive | inactive | inactive | – | – | – |
| O=C(O)C=CC(F)(C(F)(F)F)C(F)(F)F | inactive | inactive | inactive | inactive | inactive | inactive | inactive | inactive | inactive | inactive | – | – | – |
| O=C(O)C(F)(F)OC(F)(F)C(F)(F)OC(F)(F)C(=O)O | inactive | inactive | inactive | inactive | inactive | inactive | inactive | inactive | inactive | inactive | – | – | – |
